# Data published in the supplement of paper PMC6555819.
# Test system: VDR:RXRa (NR concentration 270 nM, RXRa partner concentration 90 nM)
# Experiment: PBM binding z-score (relative to random genomic background probes); higher = stronger binding; sequences stand for … in GC…GCGATTGACAGCGTAGAATGAAGG
# Procedure: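 Protein-binding microarray (Agilent 4x180K custom design, double-stranded 60-nt probes: 5' GC cap, 34-nt variable region, 24-nt constant primer region; full probe sequence given). Purified or IVT nuclear receptor:RXRα heterodimers (3:1 NR:RXRα, mostly 270:90 nM) or homodimers were incubated for 1 h in PBS with 2% milk and no ligand, then detected with Alexa488 antibodies. Fluorescence from o1-orientation probes (~5 replicates averaged) was converted to z-scores against 500 random hg19 background probes. Variable regions are seed direct-repeat (DR0–DR5) sites, all their single-nucleotide variants and half-site ablations.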
row,Sequence,PBM binding z-score
1,ATCTCTAGGTGAAGATAGTTCAGTGAATGCAAAT,0.849
2,CCTTACGGGGCAAGGTTATAGCACGGGTGGTACG,0.0431
3,GCGACTGGGGAAAAGCAGGTTACCATAAGGTTGG,-0.273
4,CCGACTGGGTCATAAGGTTACCATAAGCCAGCCC,2.81
5,TCATATAGGTAAGTGCTAGGTGAAAGTCCGATCT,0.679
6,ACTAGCAGGCCAAGTTTGGGTCACTCACACAAAG,0.806
7,ATATGTAGGTTACATCCGGGTCGTTCAGGCTATG,2.52
8,ATCTCTAGGTAAAGATACTTCAGTGAATGCAAAT,0.244
9,ACTAGCAGGCCAGGTTTGGGTCACTCAAACAAAG,0.437
10,GCGAGCAGGCCATTTGGGTCACTCAATGACGGGC,0.881
11,TCGAGTAGGCTAGGGGCATTCAGAATGGCGTCGA,-0.094
12,GCTAGCAGGCCATTTGGGTCACTGAATGACGGGC,0.821
13,CCGACGGGGGCATAAGGTTACCATAAGCCAGCCC,3.5
14,TCTGCTAGGTCAGTAGGTCAGCTAACGAGCTGCC,0.994
15,ACTATTAGTTGACTTAGGACAACCGATACGACGC,0.499
16,AGAATGAGGTTAAGATCAGTGAAACAGAATACAT,1.47
17,ATCGAAAGGTCGAGGTGATTATAGAGAAAGGGAA,2.43
18,TCTGCTAGGTCAGCTGGTCAGCTAACGAGCTGCC,0.12
19,TAGCCTAGATCATTCAGGGGCCAGTATAGAAAGC,-0.321
20,AGCATGAGGTTATACGTAGATCAGGGAAGAAAGT,1.44

row,Sequence,PBM binding z-score
1,CCAACTAGGTCAGAACAGGACAGTGAAGGATGAT,1.08
2,GCTCCTAGGTCAACTGATGGTCAGCTAAAGCTCG,2.29
3,GTTGCTAGGTCAGGTTGGTCAGCTAACGGGTACG,0.892
4,ACTAGTTGGTCAGCTGAGGTCACATACAATTCGG,4.21
5,GGAACGAGGGCAAAGTTGATCGCATCTGTCGACG,1.1
6,TGAATGAGGTTAAAGATCTGGGAACGTGGCGTCG,1.31
7,CCGACCGGGGCAGAAAGGTTACCATACCATCCGG,1.5
8,CCTATTAGATGACCATAAGGGCAACCGAAGCTCG,0.352
9,CGTCAAAGTTCAACTAAGGTAACGAAAAGCACGC,4.64
10,TCTATTAGTTGATTAGGGCAGCCGAAACAGCGGA,0.607
11,TTACCAAGGTGAGCAGAGGTCGTTGATCCAACTC,3.68
12,CGTCCAAGGTCAAGGTCCGTGAAAGAGACTCGAA,4.04
13,GCTGCTAGGTCCACTGATGGTCAGCTAAAGCTCG,-0.609
14,CGAACGAGGGCATGAGTTGACAGCAAATGCCGAT,1.2
15,ACTAGGAGGCCAAGGGTCACTCAAGATTAGTCCG,2.98
16,ACTAGCAGGCCAAGTTTGGGTCGCTCAAACAAAG,-0.328
17,TCAGACAGGTGAAGGTACCTCAGGTACGCAGTCG,0.202
18,CCTCGAAGGACAACAGGAGGTCAGAGCTGCCAGA,1.73
19,GCTCGGAGGACAAGGTCAGAGCATTGTCCGTAGA,1.5
20,ACTCGGAGGACAAAGGTCAAAGCTACGCCAGTGA,4.8
